# The supplement of paper PMC6522484
# Structures can show the parent of a compound that is named as a salt. ± gives the standard deviation of the averaged measurements.
# Assays:
# DLD1 [1] = experiment: cell viability (CellTiter-Glo) relative to plate median (fraction of plate median); higher = more viable cells; details: 5 µM; treatment time 24 h; reporter: 7TFP
# Procedure, shortened: (§1)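 Luminescence, normalised well by well to the plate median, is tabulated as a mean of independent replicates. There were two replicates, run on colorectal cancer lines stably transduced with lentiviral TCF/Wnt firefly luciferase reporters and dosed with library compounds at a final 5 µM for 24 h. Readouts were firefly luciferase or CellTiterGlo on parallel plates.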
# HCT116 = experiment: as above; details: 5 µM; treatment time 24 h; reporter: TCF4/Wnt
# Procedure, shortened: as §1
# SW480 [2] = experiment: as above; details: 5 µM; treatment time 24 h; reporter: 7TFP
# Procedure, shortened: as §1
# DLD1 [3] = experiment: TCF/Wnt firefly luciferase reporter signal relative to plate median (fraction of plate median); higher = higher Wnt reporter signal; details: 5 µM; treatment time 24 h; reporter: 7TFP
# Procedure, shortened: as §1
# SW480 [4] = experiment: as above; details: 5 µM; treatment time 24 h; reporter: 7TFP
# Procedure, shortened: as §1
smiles,measurement,setting,value
CCCC(=O)NCCc1ccccc1 [N-(2-Phenyl)ethylbutyramide],cell viability,DLD1 [1],1.07 ± 0.11
same,cell viability,HCT116,1.08 ± 0.15
same,cell viability,SW480 [2],1.06 ± 0.071
same,TCF/Wnt firefly luciferase reporter signal,DLD1 [3],1.07 ± 0.14
same,TCF/Wnt firefly luciferase reporter signal,SW480 [4],0.9865 ± 0.00071
C[C@@H]1O[C@@H](OC[C@H]2O[C@@H](Oc3c(-c4ccc(O)c(O)c4)oc4cc(O)cc(O)c4c3=O)[C@H](O)[C@@H](O)[C@@H]2O)[C@H](O)[C@H](O)[C@H]1O [RUTOSIDE  (rutin)],cell viability,DLD1 [1],0.972
same,cell viability,HCT116,0.881 ± 0.16
same,cell viability,SW480 [2],1.01 ± 0.016
same,TCF/Wnt firefly luciferase reporter signal,DLD1 [3],1.03 ± 0.042
same,TCF/Wnt firefly luciferase reporter signal,SW480 [4],0.769 ± 0.53
COc1c(O)cc2c(c1O)[C@@H]1O[C@H](CO)[C@@H](O)[C@H](O)[C@H]1OC2=O,cell viability,DLD1 [1],0.966 ± 0.049
same,cell viability,HCT116,0.912 ± 0.039
same,cell viability,SW480 [2],1.02 ± 0.04
same,TCF/Wnt firefly luciferase reporter signal,DLD1 [3],0.981 ± 0.14
same,TCF/Wnt firefly luciferase reporter signal,SW480 [4],1.09 ± 0.092
CC[C@H]1OC(=O)[C@H](C)[C@@H](O[C@H]2C[C@@](C)(OC)[C@@H](O)[C@H](C)O2)[C@H](C)[C@@H](O[C@@H]2O[C@H](C)C[C@H](N(C)C)[C@H]2O)[C@](C)(O)C[C@@H](C)CN(C)[C@H](C)[C@@H](O)[C@]1(C)O,cell viability,DLD1 [1],1.065 ± 0.0071
same,cell viability,HCT116,0.8915 ± 0.0035
same,cell viability,SW480 [2],1.01 ± 0.049
same,TCF/Wnt firefly luciferase reporter signal,DLD1 [3],0.97 ± 0.1
same,TCF/Wnt firefly luciferase reporter signal,SW480 [4],1.04 ± 0.12
COc1ccc2c(c1)c(CC(=O)OCC(=O)O)c(C)n2C(=O)c1ccc(Cl)cc1,cell viability,DLD1 [1],0.935 ± 0.073
same,cell viability,HCT116,0.885 ± 0.082
same,cell viability,SW480 [2],0.952 ± 0.04
same,TCF/Wnt firefly luciferase reporter signal,DLD1 [3],1.05 ± 0.16
same,TCF/Wnt firefly luciferase reporter signal,SW480 [4],1.07 ± 0.028
CC(CN(C)C)CN1c2ccccc2CCc2ccccc21 (stereo not given),cell viability,DLD1 [1],1 ± 0.021
same,cell viability,HCT116,0.929 ± 0.055
same,cell viability,SW480 [2],1.05 ± 0.086
same,TCF/Wnt firefly luciferase reporter signal,DLD1 [3],0.93 ± 0.097
same,TCF/Wnt firefly luciferase reporter signal,SW480 [4],1.13 ± 0.099
CC(C)NCC(O)c1ccc(O)c(O)c1 (stereo not given),cell viability,DLD1 [1],0.963 ± 0.11
same,cell viability,HCT116,1.04 ± 0.074
same,cell viability,SW480 [2],0.999 ± 0.016
same,TCF/Wnt firefly luciferase reporter signal,DLD1 [3],1.02 ± 0.08
same,TCF/Wnt firefly luciferase reporter signal,SW480 [4],1.1 ± 0.042
CCCCCCCCCCCC[C@H](O)[C@@H]1CC[C@@H]([C@@H](O)CCCCCCCC(=O)CC[C@@H](O)CC2=C[C@H](C)OC2=O)O1 [annocherin],cell viability,DLD1 [1],0.904 ± 0.09
same,cell viability,HCT116,0.871 ± 0.082
same,cell viability,SW480 [2],0.921 ± 0.093
same,TCF/Wnt firefly luciferase reporter signal,DLD1 [3],0.843 ± 0.12
same,TCF/Wnt firefly luciferase reporter signal,SW480 [4],0.855 ± 0.32
COc1ccc2ccc(=O)oc2c1,cell viability,DLD1 [1],1.02 ± 0.021
same,cell viability,HCT116,0.992 ± 0.025
same,cell viability,SW480 [2],0.97 ± 0.0071
same,TCF/Wnt firefly luciferase reporter signal,DLD1 [3],0.973 ± 0.053
same,TCF/Wnt firefly luciferase reporter signal,SW480 [4],0.915 ± 0.12
Nc1ccc(S(=O)(=O)c2ccc(N)cc2)cc1,cell viability,DLD1 [1],1.08 ± 0.057
same,cell viability,HCT116,0.956 ± 0.063
same,cell viability,SW480 [2],1.02
same,TCF/Wnt firefly luciferase reporter signal,DLD1 [3],0.94 ± 0.054
same,TCF/Wnt firefly luciferase reporter signal,SW480 [4],0.922 ± 0.059
N[C@@H](Cc1cc(I)c(Oc2cc(I)c(O)c(I)c2)c(I)c1)C(=O)O,cell viability,DLD1 [1],1.01 ± 0.037
same,cell viability,HCT116,1.11 ± 0.042
same,cell viability,SW480 [2],0.978 ± 0.018
same,TCF/Wnt firefly luciferase reporter signal,DLD1 [3],1.19 ± 0.057
same,TCF/Wnt firefly luciferase reporter signal,SW480 [4],1.17 ± 0.05
O=C(O)c1ccccc1OP(=O)(O)O,cell viability,DLD1 [1],0.9465 ± 0.0035
same,cell viability,HCT116,0.9665 ± 0.0092
same,cell viability,SW480 [2],0.911 ± 0.028
same,TCF/Wnt firefly luciferase reporter signal,DLD1 [3],0.939 ± 0.042
same,TCF/Wnt firefly luciferase reporter signal,SW480 [4],0.932 ± 0.04
COC(=O)[C@@H]1OC(=O)[C@H]2O[C@@]23[C@@]1(C)CCC1[C@@]2(C)CCC(=O)C(C)(C)C2C[C@@H](OC(C)=O)[C@]13C (stereo not given in full),cell viability,DLD1 [1],0.995 ± 0.078
same,cell viability,HCT116,1.1 ± 0.085
same,cell viability,SW480 [2],1.01 ± 0.034
same,TCF/Wnt firefly luciferase reporter signal,DLD1 [3],0.994 ± 0.037
same,TCF/Wnt firefly luciferase reporter signal,SW480 [4],0.967 ± 0.038
C/C1=C\CCC(=O)C2CC(C)(C)C2CC1 (stereo not given),cell viability,DLD1 [1],0.9755 ± 0.00071
same,cell viability,HCT116,0.908 ± 0.14
same,cell viability,SW480 [2],0.939 ± 0.012
same,TCF/Wnt firefly luciferase reporter signal,DLD1 [3],0.918 ± 0.098
same,TCF/Wnt firefly luciferase reporter signal,SW480 [4],1.004 ± 0.0078
C=C1C2CC[C@@]3(C)[C@H](c4ccoc4)OC(=O)C[C@]13O[C@H]1CC(O)C(C)(C)C(CC(=O)OC)[C@@]21C (stereo partly drawn) [3alpha-HYDROXY-3-DEOXYANGOLENSIC ACID METHYL ESTER],cell viability,DLD1 [1],1.01 ± 0.049
same,cell viability,HCT116,0.943 ± 0.081
same,cell viability,SW480 [2],1.02 ± 0.059
same,TCF/Wnt firefly luciferase reporter signal,DLD1 [3],1.05 ± 0.05
same,TCF/Wnt firefly luciferase reporter signal,SW480 [4],0.968 ± 0.06
"COc1cc(O)c2c(=O)cc(-c3ccc(OC)c(-c4c(O)cc(O)c5c(=O)cc(-c6ccc(O)cc6)oc45)c3)oc2c1 [GINKGETIN, K salt]",cell viability,DLD1 [1],0.994 ± 0.079
same,cell viability,HCT116,0.899 ± 0.04
same,cell viability,SW480 [2],0.9925 ± 0.0092
same,TCF/Wnt firefly luciferase reporter signal,DLD1 [3],1.1 ± 0.15
same,TCF/Wnt firefly luciferase reporter signal,SW480 [4],1.16 ± 0.2
CC[C@]1(O)C[C@H]2CN(CCc3c([nH]c4ccccc34)[C@@](C(=O)OC)(c3cc4c(cc3OC)N(C=O)[C@H]3[C@@](O)(C(=O)OC)[C@H](OC(C)=O)[C@]5(CC)C=CCN6CC[C@]43[C@@H]65)C2)C1,cell viability,DLD1 [1],1.01 ± 0.16
same,cell viability,HCT116,0.53 ± 0.064
same,cell viability,SW480 [2],1.17 ± 0.035
same,TCF/Wnt firefly luciferase reporter signal,DLD1 [3],0.666 ± 0.091
same,TCF/Wnt firefly luciferase reporter signal,SW480 [4],0.713 ± 0.075
C=C(C)[C@H]1C(=O)[C@H]2O[C@@]2(C)C(=O)[C@@H](O)[C@H](C(=C)C)CCC2=C[C@H]1OC2=O [bipinnapterolide A],cell viability,DLD1 [1],1.17 ± 0.071
same,cell viability,HCT116,1.04 ± 0.092
same,cell viability,SW480 [2],1.01 ± 0.033
same,TCF/Wnt firefly luciferase reporter signal,DLD1 [3],0.971 ± 0.042
same,TCF/Wnt firefly luciferase reporter signal,SW480 [4],0.913 ± 0.12
"COC(=O)[C@@H]1OC(=O)C2OC23[C@@]1(C)CCC1[C@]2(C)C(C[C@H](O)[C@]13C)C(C)(C)[C@H](OC(C)=O)C[C@@H]2OC(C)=O (stereo partly drawn) [7beta-HYDROXY-7-DESACETOXYKHIVORINIC ACID, METHYL ESTER]",cell viability,DLD1 [1],1.01 ± 0.095
same,cell viability,HCT116,1.065 ± 0.0071
same,cell viability,SW480 [2],1.05
same,TCF/Wnt firefly luciferase reporter signal,DLD1 [3],1.11 ± 0.18
same,TCF/Wnt firefly luciferase reporter signal,SW480 [4],1.03 ± 0.042
COC(=O)C[C@H]1C(C)(C)C(=O)[C@@H]2CC3=C4CC(=O)O[C@@H](c5ccoc5)[C@]4(C)CC[C@@H]3[C@@]1(C)C2=O,cell viability,DLD1 [1],1.01 ± 0.016
same,cell viability,HCT116,1.01 ± 0.014
same,cell viability,SW480 [2],1.035 ± 0.0071
same,TCF/Wnt firefly luciferase reporter signal,DLD1 [3],0.924 ± 0.0028
same,TCF/Wnt firefly luciferase reporter signal,SW480 [4],1.03 ± 0.035
C=C(C)[C@@H]1C[C@H](O)[C@]2(C(=O)O)CC[C@]3(C)[C@H](C[C@H]4OC(=O)C[C@@H](O)[C@]5(C)[C@@H]4[C@@]3(C)CC[C@H]5C(=C)C)[C@@H]12 [22alpha-hydroxychiisanogenin (11)],cell viability,DLD1 [1],0.883 ± 0.21
same,cell viability,HCT116,0.884 ± 0.14
same,cell viability,SW480 [2],0.984 ± 0.094
same,TCF/Wnt firefly luciferase reporter signal,DLD1 [3],0.859 ± 0.2
same,TCF/Wnt firefly luciferase reporter signal,SW480 [4],0.922 ± 0.017
O=c1oc2ccccc2c(O)c1Cc1c(O)c2ccccc2oc1=O,cell viability,DLD1 [1],0.959 ± 0.037
same,cell viability,HCT116,0.979 ± 0.044
same,cell viability,SW480 [2],1.01 ± 0.028
same,TCF/Wnt firefly luciferase reporter signal,DLD1 [3],1.18 ± 0.021
same,TCF/Wnt firefly luciferase reporter signal,SW480 [4],1.08 ± 0.05
CC(C)CCC[C@@H](C)[C@H]1CC[C@H]2[C@@H]3C(=O)C=C4C[C@@H](O)CC[C@]4(C)[C@H]3CC[C@]12C,cell viability,DLD1 [1],1.1 ± 0.092
same,cell viability,HCT116,0.99
same,cell viability,SW480 [2],1.04 ± 0.1
same,TCF/Wnt firefly luciferase reporter signal,DLD1 [3],0.959 ± 0.018
same,TCF/Wnt firefly luciferase reporter signal,SW480 [4],1.01 ± 0.027
CCCCCCCCCCCCCCC(C(=O)O)C(O)(CC(=O)OC)C(=O)O (stereo not given),cell viability,DLD1 [1],0.955 ± 0.05
same,cell viability,HCT116,0.878 ± 0.017
same,cell viability,SW480 [2],0.9505 ± 0.0064
same,TCF/Wnt firefly luciferase reporter signal,DLD1 [3],0.979 ± 0.086
same,TCF/Wnt firefly luciferase reporter signal,SW480 [4],0.947 ± 0.028
COc1cc(C)c(C(=O)Oc2cc(C)c(C(=O)O)c(O)c2C)c(OC)c1C,cell viability,DLD1 [1],0.961 ± 0.033
same,cell viability,HCT116,1.025 ± 0.0071
same,cell viability,SW480 [2],0.987 ± 0.047
same,TCF/Wnt firefly luciferase reporter signal,DLD1 [3],0.953 ± 0.034
same,TCF/Wnt firefly luciferase reporter signal,SW480 [4],1 ± 0.099
O=C(O)COCCN1CCN(C(c2ccccc2)c2ccc(Cl)cc2)CC1 (stereo not given),cell viability,DLD1 [1],0.94 ± 0.054
same,cell viability,HCT116,0.896 ± 0.05
same,cell viability,SW480 [2],0.955 ± 0.024
same,TCF/Wnt firefly luciferase reporter signal,DLD1 [3],1.04 ± 0.035
same,TCF/Wnt firefly luciferase reporter signal,SW480 [4],0.915 ± 0.033
CC1(C)[C@@H](OC(=O)CCC(=O)O)CC[C@]2(C)[C@H]3C(=O)C=C4[C@@H]5C[C@@](C)(C(=O)O)CC[C@]5(C)CC[C@@]4(C)[C@]3(C)CC[C@@H]12,cell viability,DLD1 [1],1 ± 0.011
same,cell viability,HCT116,1.02 ± 0.035
same,cell viability,SW480 [2],1.06 ± 0.014
same,TCF/Wnt firefly luciferase reporter signal,DLD1 [3],1.09
same,TCF/Wnt firefly luciferase reporter signal,SW480 [4],1.01
